Source: PubChem BioAssay (National Center for Advancing Translational Sciences (NCATS))
Hits are enriched below; roughly 7.6% of the tested compounds scored in any of these assays.
KCNH2 WT inh: blocks the wildtype human KCNH2 potassium channel | activity change, % at 1.84 µM | U2OS, BacMam KCNH2, thallium flux FluxOr; active compounds read low | Q12809 | hit rate 0.37% among 340,000;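 active = maximum activity change below -70%; inconclusive = maximum activity change between -70% and -50%; inactive = maximum activity change above -50%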
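U2OS cells transduced with wild-type KCNH2 virus are loaded with FluxOr dye for 45 min, and thallium flux is measured in kinetic reads before and after stimulation buffer. Rate constants are normalized to DMSO controls.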
KB-3-1 tox: KB-3-1 parental cell cytotoxicity | AID 1347075 | hit rate 1.4% among 400,000 | Potency, µM (doses to about 46.1 µM), actives largely listed as cytotoxic | KB-3-1 viability, CellTiter-Glo ATP luminescence, 72 h; note: nearly all actives have a fitted effect of over 60% in size
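Parental KB-3-1 adenocarcinoma cells in phenol-red-free DMEM with 10% FBS were pin-treated with compounds at several concentrations, incubated 72 h at 37 °C, and viability read by CellTiter-Glo luminescence; concentration-effect curves were fitted after normalization.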
MCF10A rerep: inducers of DNA re-replication in MCF 10A breast cells. MCF 10A DNA re-replication, Hoechst nuclear intensity, 48 h. Potency, µM (doses to about 46.1 µM), hits mostly activators. hit rate 2.9% among 350,000. AID 624296; note: nearly all actives have a fitted effect of over 50% in size
KCNH2 3.1 block: blocks the human KCNH2 3.1 channel isoform | U2OS KCNH2 3.1, thallium flux FluxOr; active compounds read low | activity change, % (tested at about 1.8 µM) | hit rate 0.95% among 340,000 | AID 720553;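 active = maximum activity change below -70%; inconclusive = maximum activity change from -70% to -50%; inactive = maximum activity change above -50%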;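 note: thallium influx rate constant from kinetic fluorescence after stimulation buffer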
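Normalized rate constant (relative to positive and negative DMSO controls) derived from a 2 min kinetic fluorescence read after stimulation; U2OS cells expressing the 3.1 isoform via virus at 1.77 x 10^8 /mL.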
KB-V1 cytotox: kills drug-selected multidrug resistant KB-V1 cells; KB-V1 MDR cells viability, CellTiter-Glo, 72 h; Potency, µM (top dose mostly 46.1 µM), most hits filed as cytotoxic; hit rate 3.4% among 400,000; AID 1347076; note: nearly all actives have a fitted effect of over 60% in size
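Cytotoxicity via CellTiter-Glo luminescence after 72 h compound exposure at 37 degrees C. Cells: drug-selected KB-V1 line, DMEM phenol-red free plus 10% FBS. Compounds tested at multiple concentrations; normalized data fitted to concentration-effect curves.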
SW480 rereplic: DNA re-replication induction in SW480 cells. SW480 DNA re-replication, Hoechst DNA content imaging, 48 h. Potency, µM (series often up to 46.1 µM), most hits filed as activators. hit rate 1.8% among 340,000; note: nearly all actives have a fitted effect of over 55% in size
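Readout is total intensity of Hoechst-stained nuclei, excited at 405 nm and collected at 500-530 nm. Compound treatment lasted 48 hr at 37 C in 5% CO2 before staining.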
A number is an active result; 0 = inactive; ? = inconclusive; - = no result shown. Unless noted, calls come from the whole dose curve; as a rule, active = well fitted curve in the direction sought with a large enough effect; inconclusive = small, poorly fitted or top-dose-only effect, or another doubt; inactive = no such curve, though single readings can be large; an effect the other way counts as inactive or inconclusive.

SMILES	KCNH2 WT inh	KB-3-1 tox	MCF10A rerep	KCNH2 3.1 block	KB-V1 cytotox	SW480 rereplic
COCCN(CCOC)S(=O)(=O)c1ccc(NC(=O)c2cnccn2)cc1	0	0	0	0	0	0
COc1cc(N)c(Cl)cc1C(=O)OC(C)C(=O)Nc1cccc(S(=O)(=O)N2CCOCC2)c1 (stereo unspecified)	0	0	0	0	0	0
Clc1ccc(CN2CCC(c3nc4ccc(Cl)cc4[nH]3)CC2)cc1	-95.7	?	?	-96.6	20.6µM	?
CS(=O)(=O)N(CC(=O)Nc1ccc(C(N)=O)cc1)C1CCCCC1	0	0	0	0	0	0
CCCCN(C(=O)C1CC1)C1CCS(=O)(=O)C1 (stereo unspecified)	0	0	0	0	0	0
CCOc1ccc2oc(C(=O)N(CC)CC(=O)Nc3c(F)cccc3F)c(C)c2c1	0	0	0	0	?	0
COc1ccc(/C=N/NC(=O)c2cc(-c3ccc4c(c3)OCO4)n[nH]2)cc1OC	0	0	0	0	0	0
Cc1cc(C(=O)CSc2n[nH]c(N)n2)c(C)n1-c1ccc(F)cc1	0	?	0	0	16µM	0
CC(C)(CO)C(O)C(=O)NCCCC(=O)O (stereo unspecified)	-	-	0	-	-	0
O=C1c2ccccc2[C@@H]2Cc3csc[n+]3[C@H]12	-	0	-	-	?	-
Cn1c(=O)c2c(nc(Br)n2CCc2ccccc2)n(C)c1=O	0	0	0	0	16µM	0
COc1cccc(S(=O)(=O)N(C)C[C@H]2OCc3cnnn3CCCC(=O)N([C@H](C)CO)C[C@@H]2C)c1	0	0	-	0	0	-
CCOC(=O)c1c[nH]c(=S)n(-c2ccccc2)c1=O	0	0	0	0	?	0
COc1ccccc1CNC(=O)COC(=O)Cn1cnc2ccccc21	0	0	0.82µM	0	0	?
O=C1CC(N2C(=O)/C(=C/C=C/c3ccccc3)SC2=S)C(=O)N1c1ccccc1 (stereo unspecified)	0	0	4.6µM	0	0	0
CC(c1ccccc1)N1C(=O)c2cccnc2C1=O (stereo unspecified)	0	0	?	0	0	0
COc1ccccc1CNC(=O)C1CCCN(c2cnccn2)C1 (stereo unspecified)	0	0	?	0	0	?
CN(C)C1(CNC(=O)c2cccc(S(=O)(=O)Nc3ccc(Br)cc3)c2)CCCCC1	0	0	0	0	0	0
COC(=O)c1ccc(COc2ccccc2/C=C(\C#N)C(=O)Nc2ccc(C)cc2C)cc1	0	0	?	0	?	0
CCOC(=O)C1CCN(S(=O)(=O)c2ccc3[nH]c4c(c3c2)CCCC4)CC1	0	0	?	0	0	0
CCC(=O)O[C@@]1(C(=O)CCl)C(C)CC2C3CCC4=CC(=O)C=C[C@@]4(C)[C@]3(F)C(O)C[C@]21C (stereo partly specified)	-	-	0	-	-	0
Cc1csc(=Nc2c(C)n(C)n(-c3ccccc3)c2=O)n1Cc1ccccc1	0	0	0	0	0	0
CCC(C)NCC(=O)Nc1ccc(-c2nc3cc(NC(=O)CNC(C)CC)ccc3o2)cc1 (stereo unspecified)	0	?	0	-	?	?
CN1CCCCc2c1nc1ccccc1c2N (tested in a mixture with another compound)	0	0	0	0	0	0
COc1ccccc1-c1cc(C(F)(F)F)nc(NCc2cccs2)n1	0	0	?	0	21µM	0
SMILES	KCNH2 WT inh	KB-3-1 tox	MCF10A rerep	KCNH2 3.1 block	KB-V1 cytotox	SW480 rereplic
COc1ccc(OC)c(C(c2nnnn2C2CCCC2)N2CCc3ccccc3C2)c1 (stereo unspecified)	0	?	0	0	16µM	0
Cc1cccc(C(=O)Nc2ccc(C(=O)Nc3ccc(O)cc3)cc2)c1	0	0	15µM	-	0	0
O=C(NCc1ccco1)C1CCN(c2nc3ccccc3n2Cc2ccccc2F)CC1	?	0	0	-104.6	0	0
CCOC(=O)C(=CNc1cccnc1Oc1ccc(C)c2c1CCC2)C(=O)OCC	0	0	0	0	?	?
COc1ccccc1Nc1nc(N)nc(CCl)n1	0	0	?	0	?	12µM
CN(C)c1ccc(C(c2ccc(N(C)C)cc2)c2ccc([N+](=O)[O-])cc2)cc1	0	0	0	0	?	0
OC(CN1CC=C(/C=C/c2ccc(Br)cc2)CC1)c1ccccc1 (stereo unspecified)	0	0	0	-92.7	0	0
COc1ccc2oc(-c3ccncc3)cc(=O)c2c1	0	?	0	0	3.7µM	0
Cc1ccc2c(c1)C(=O)CC(c1ccc3c(c1)OCCO3)O2 (stereo unspecified)	0	0	16µM	0	0	0
COCCn1c(=N)c(C(=O)NCCc2ccc(OC)cc2)cc2c(=O)n3cccc(C)c3nc21	0	0	?	0	0	?
O=C(NC(Cc1c[nH]c2ccccc12)C(=O)Nc1ccc(OC(F)(F)F)cc1)c1cccs1 (stereo unspecified)	0	11.6µM	?	0	?	?
Cc1ccc(S(=O)(=O)ON2C(=O)c3ccccc3C2=O)c(C)c1	0	0	13µM	0	0	?
CC(C)NC(=O)C1C(c2ccccc2)=Nc2ccccc2N1C(=O)c1cc(Cl)cc(Cl)c1 (stereo unspecified)	-	0	-	-	?	-
O=C(NC1CCCCC1)C1c2ccccc2OCC(=O)N1Cc1ccccc1 (stereo unspecified)	-	0	-	-	0	-
COc1ccc(CNCCCn2cnc(C(=O)Nc3ccc(C)c(C)c3)n2)cc1	0	0	0	-86	0	0
O=C(OCc1cn([C@@H]2CN(C(=O)c3cccs3)[C@@H](c3ccccc3)C[C@H]2O)nn1)c1ccccc1	0	0	-	0	0	-
CCOc1ccc(N(CC(=O)Nc2ccccc2OCC)S(=O)(=O)c2c(C)noc2C)cc1	0	3.3µM	1.3µM	0	5.8µM	5.8µM
CC(=O)C1=C(O)C(CSCc2ccccc2)N(C)C1=O (stereo unspecified)	0	0	0	0	21µM	0
Cc1cc(C)cc(Nc2cc(C(=O)NCc3ccccc3)c3ccccc3n2)c1	-	?	-	-	0	-
Cc1ccc(C(=O)Nc2ccc3c(c2)nc(CCNC(=O)c2ccco2)n3C)cc1	0	0	0	0	0	0
CCOc1ccc(N2C(=O)CC(N3CCN(c4ccc([N+](=O)[O-])cc4)CC3)C2=O)cc1 (stereo unspecified)	0	0	0	-91	0	0
Cc1cc(C(=O)N/N=C/c2ccc([N+](=O)[O-])o2)c(C)o1	0	0	0	-92	0	?
CCOc1ncccc1C(=O)Nc1ccc(C)c(S(=O)(=O)N2CCCCCC2)c1	0	?	9.2µM	0	?	0
